# A selection: hits, their analogues and other compounds. The true share with any hit is near 2.5%.
# Cruzain Triton – blocks cruzain activity in presence of Triton detergent. 200,000 tested, 0.43% active. Potency, µM, without a hit: max response, negative = inhibition, usual class: inhibitors. purified cruzain, Z-FR-AMC fluorescence, 0.01% Triton;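 further: plate controls were neutral wells for no effect and buffer without enzyme for full effect; nearly all actives have a fitted effect of over 40% in size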
# Target sequence (P25779 123-467 limits assumed): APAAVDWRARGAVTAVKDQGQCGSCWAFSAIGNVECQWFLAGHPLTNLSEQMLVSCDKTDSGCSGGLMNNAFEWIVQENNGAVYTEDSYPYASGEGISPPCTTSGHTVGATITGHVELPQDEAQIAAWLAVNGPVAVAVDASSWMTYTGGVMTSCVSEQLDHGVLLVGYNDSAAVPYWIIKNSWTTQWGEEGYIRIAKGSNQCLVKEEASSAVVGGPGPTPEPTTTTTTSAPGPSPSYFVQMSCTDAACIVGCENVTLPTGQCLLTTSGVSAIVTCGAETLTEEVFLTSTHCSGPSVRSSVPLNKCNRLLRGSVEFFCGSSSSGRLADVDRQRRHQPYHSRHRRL
#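 Compounds were screened in titration against cruzain (1.5 nM) with 0.01% Triton X-100 to counter colloidal aggregation. Activity was the AMC fluorescence increase over 60 s after adding 2 uM Z-FR-AMC at pH 5.5.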
# Cruzain inh noDet – inhibitors of Trypanosoma cruzi cruzain without detergent. purified cruzain, Z-FR-AMC fluorescence, no detergent. P25779. AID 1476. Potency, µM, without a hit: max response, negative = inhibition, hits mostly inhibitors. 200,000 tested, 2.3% active;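 further: plate controls were enzyme without inhibitor for no effect and buffer without enzyme for full effect; nearly all actives have a fitted effect of over 40% in size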
#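 Detergent-free condition (0.00005% Triton X-100) in acetate buffer pH 5.5 with DTT. 1.5 nM enzyme and compound were pre-mixed 15 min, then 2 uM Z-FR-AMC substrate added; reaction progress from fluorescence change between first and third reads (60 s).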
# An asterisk follows results filed as active; ? = inconclusive. The call rests on the fitted dose curve; in most records, active means well fitted curve in the direction sought with a large enough effect; inconclusive means small, poorly fitted or top-dose-only effect, or another doubt; inactive means no such curve, though single readings can be large; an effect the other way counts as inactive or inconclusive. Potency means the concentration at half of the fitted maximal effect.
SMILES,Cruzain Triton,Cruzain inh noDet
O=c1c(C(c2ccccc2)c2c(O)sc3ccccc3c2=O)c(O)sc2ccccc12,25.1µM*,?
CCOC(=O)c1cccc(NC(=O)CSc2ncc3c(n2)-c2ccc(Cl)cc2N(Cc2ccccc2)S3(=O)=O)c1,-3.7%,-26.9%
O=c1cc(-c2ccccc2Cl)oc2cc(O)cc(O)c12,-9.9%,-5.4%
CCOC(=O)c1c(NC(=O)Nc2ccc(Cl)cc2)sc(C)c1C,-0.8%,25.1µM*
COc1ccc(CNc2ccnc(-c3ccc(N(C)C)cc3)n2)c(OC)c1,-1.7%,-0.9%
Nc1cccc2c(N)cccc12,-5.2%,1.9%
CC(C)C[C@H](NC(=O)C1OC1C(=O)O)C(=O)NCCCCN=C(N)N (stereo partly drawn),0.0794µM*,0.0398µM*
CCOc1cccc2cc(-c3nc4ccc(C(=O)O)cc4[nH]3)c(=O)oc12,-0.2%,1.5%
CSc1ccc(/C=C(\NC(=O)c2ccc(C)cc2)C(=O)Nc2cccc(C)c2)cc1,-0.2%,7.94µM*
Cc1cccc(C2=NN(c3ccccc3)[C@@H](C(=O)N3CCOC3=O)[C@@H]2c2ccc(Cl)cc2)c1,-4.6%,22.4µM*
CCOc1ccccc1NC(=O)C(NS(=O)(=O)c1ccc2c(c1)CCC(=O)N2)c1ccccc1 (stereo not drawn),0.6%,?
Cc1ccc2nc(-c3ccc(NC(=O)COC(=O)c4cncc(Br)c4)cc3)sc2c1,-2.4%,6.31µM*
O=C(Nc1ccc(OC(F)(F)F)cc1)C(Cc1ccccc1)NS(=O)(=O)c1cccc2nsnc12 (stereo not drawn),-3.9%,7.2%
COc1ccccc1N1CCNCC1,2.6%,9.7%
CCOC(=O)C1CCN(C(=O)Cn2c(=O)cc(C)c3c(C)nn(C)c32)CC1,-1.6%,-7.4%
Cc1nnc(SCc2nc3ccccc3s2)n1-c1ccccc1,-1.8%,20µM*
O=C(NC(=S)NCc1ccc(-c2nc3ccccc3s2)cc1)c1ccco1,-2.5%,?
Cc1nnc(N2CCN(c3cccc(C(F)(F)F)c3)CC2)c2c1nnn2Cc1ccccc1,-3.1%,-3.8%
COc1cccc(C(=O)n2nc(-c3cccnc3)nc2NCc2ccc(F)cc2)c1,-6.4%,4.4%
COc1ccc(NC(=O)c2ccco2)cc1NC(=O)c1cc(Br)ccc1Cl,-0.5%,-3.8%
CC(=O)c1ccc(NC(=O)c2cn(-c3ccccc3)nc2-c2ccc(Br)cc2)cc1,0.5%,-6.1%
CCc1ccc(NC(=O)CSc2nnc(COc3ccc4c(c3)CCCC4)o2)cc1,5.0%,15.8µM*
O=C(O)CNC(=O)[C@H]1NC(C(F)(F)F)(C(F)(F)F)OC1(C(F)(F)F)C(F)(F)F,-2.4%,2.9%
CCc1ccccc1NC(=O)Cn1c(=O)n(Cc2ccccc2)c(=O)c2c(C)c(C(=O)N(C)C)sc21,0.6%,?
COc1ccc(S(=O)(=O)N2CCCCC2)cc1NS(=O)(=O)c1cc(Cl)ccc1Cl,-5.5%,20µM*
SMILES,Cruzain Triton,Cruzain inh noDet
COc1ccccc1NS(=O)(=O)c1cc(NC(=O)Nc2ccc(Cl)cc2Cl)ccc1N1CCCCC1,-2.1%,5.01µM*
Oc1ccc(NCc2ccc(OCc3ccccc3)cc2)cc1,-16.2%,-14.9%
Cc1noc(C(=O)Nc2ccc3c(c2)OCO3)c1Cl,-5.8%,-2.6%
Cc1ccc(CSc2oc(-c3ccco3)nc2S(=O)(=O)c2ccc(C)cc2)cc1,-8.6%,-11.3%
COc1ccccc1OCCn1c(NC(=O)c2ccccc2)nc2ccccc21,0.7%,0.6%
COc1ccc(OC)c(CCNC(=O)c2cnn(-c3ccccc3Cl)c2C2CCN(C(=O)OC(C)(C)C)CC2)c1,-7.8%,?
CNc1nc(OCC(F)(F)F)nc(N2CCOCC2)n1,2.7%,-2.9%
COc1cc(C)ccc1OCCCn1c(-c2ccc(Cl)cc2)nc2ccccc2c1=O,-0.8%,-7.9%
Cc1ccc(Cl)cc1NC(=O)C(Cc1ccccc1)NS(=O)(=O)c1cccc2nsnc12 (stereo not drawn),-4.3%,25.1µM*
COc1ccc(CN2CCN(CC(O)Cn3c4ccccc4c4ccccc43)CC2)cc1 (stereo not drawn),-0.4%,9.9%
CC1=C(C(=O)Nc2ccccc2)C(c2ccco2)C(C#N)=C(SCc2ccccc2)N1 (stereo not drawn),-5.4%,20µM*
O=S(=O)(O)c1cc(N=Nc2cccc3ccccc23)c(O)c2ncccc12,3.55µM*,-4.6%
COc1ccc(C(C(=O)NC2CCCCC2)N(C(=O)c2sc(C)nc2C)c2ccc(OC)cc2)cc1 (stereo not drawn),3.3%,?
COc1ccc([N+](=O)[O-])cc1COc1cc(C)cc2oc(=O)cc(-c3ccccc3)c12,-0.5%,31.6µM*
CCOc1ccc(NC(=O)COC(=O)c2ccc3c(c2)C(=O)N(CCc2ccccc2)C3=O)cc1,-2.6%,?
COC(=O)c1sccc1S(=O)(=O)N(CC(=O)Nc1ccccc1C)c1ccc(Cl)cc1,-5.2%,2.3%
COc1ccc(-c2ccc(CNc3ccc4[nH]c(=O)[nH]c4c3)o2)cc1Cl,-7.9%,?
COc1ccc(C(C(=O)NC2CCCC2)N(C(=O)c2snc(-c3ccc(F)cc3)c2N)c2ccc(OC)cc2)cc1 (stereo not drawn),1.7%,25.1µM*
O=C(Nc1nc2c(s1)CCCC2)c1cccc(S(=O)(=O)N2CCCc3ccccc32)c1,-5.7%,25.1µM*
CNCC[C@H](Oc1ccccc1OC)c1ccccc1,-2.5%,2.5%
O=C(CSc1nnc(-c2c[nH]c3ccccc23)o1)c1ccc(-c2ccccc2)cc1,-0.7%,5.01µM*
COc1cccc(/C=c2\s/c(=C/C(=O)c3ccc(C)cc3)[nH]c2=O)c1OC,-1.7%,-20.2%
CC(=O)Nc1nonc1-c1nnc(SCc2ccccc2Cl)n1C,0.0%,3.4%
Cc1noc(/C=C/c2ccccc2F)c1S(=O)(=O)N1CCC(C(=O)N2CCOc3ccccc32)CC1,-0.2%,-0.5%
COc1ccc(C(=O)COC(=O)c2cc(-c3cccs3)nc3ccccc23)cc1,-4.2%,20µM*
SMILES,Cruzain Triton,Cruzain inh noDet
CC1CCCN(c2ccc(C(=O)OCn3nnc4ccccc4c3=O)cc2[N+](=O)[O-])C1 (stereo not drawn),-2.6%,?
CC(=O)c1sc2nc(-c3cccs3)ccc2c1N,-13.2%,-8.0%
CC(C)c1cc(C(N)=O)c(NC(=O)c2cccc(COc3ccc(Cl)cc3)c2)s1,-2.8%,20µM*
O=C(Nc1cc(C(F)(F)F)ccc1Cl)C(NCc1ccccc1)c1ccccc1 (stereo not drawn),-5.4%,1.8%
CCN(CC)c1ccc(/C=C(\C#N)c2nc(-c3cccs3)c(NC(C)=O)s2)cc1,-3.6%,15.8µM*
COc1ccc(C(C(=O)NC2CCCCC2)N(C(=O)c2sc(C)nc2C)c2ccccc2)cc1 (stereo not drawn),-2.0%,0.8%
COc1ccc2[nH]c3c(c2c1)CCN=C3C,-11.8%,12.6µM*

# Compound activity as filed in PubChem.
